Experimental findings from the supplement of paper PMC6522484 are described below.

Structures are written as SMILES. ± gives the standard deviation of the averaged measurements.

The test system of experiment [1] is DLD1. The experiment is described as follows: cell viability (CellTiter-Glo) relative to plate median (fraction of plate median); higher = more viable cells. As to conditions: 5 µM; treatment time 24 h; reporter: 7TFP. The gist of the method:
(§1)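 Normalisation used webcellHTS2 in additive mode without log transformation, scaling each well's luminescence to the plate median. The luminescence was firefly luciferase or CellTiterGlo, read on a Tecan F500 from parallel plates of colorectal cancer cells stably transduced with lentiviral TCF/Wnt firefly luciferase reporters. Those cells had been given library compounds at a final 5 µM for 24 h, and two independent replicates were averaged.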

For experiment [2], the system named is HCT116. The description is as above. To be noted: 5 µM; treatment time 24 h; reporter: TCF4/Wnt. A digest of the protocol:
as §1

Experiment [3] relates to SW480. The experiment is described as above. As to conditions: 5 µM; treatment time 24 h; reporter: 7TFP. A digest of the protocol: as §1
The test system of experiment [4] is DLD1. The experiment is described as follows: TCF/Wnt firefly luciferase reporter signal relative to plate median (fraction of plate median); higher = higher Wnt reporter signal. To be noted: 5 µM; treatment time 24 h; reporter: 7TFP. A digest of the protocol: as §1
Experiment [5] relates to SW480. Described as above. To be noted: 5 µM; treatment time 24 h; reporter: 7TFP. The gist of the method:
as §1

Turning to `CC(C)N(CCC(C(N)=O)(c1ccccc1)c1ccccn1)C(C)C` (stereo not given), the cell viability was 0.914 ± 0.077 in experiment [1], 0.964 ± 0.029 in experiment [2] and 0.981 ± 0.011 in experiment [3]. Also, the “TCF/Wnt firefly luciferase reporter signal” value in experiment [4] is 1.16 ± 0.071; in experiment [5], 1.13 ± 0.014.
Taken in the same sequence, the figures for `COc1ccc2c3c([nH]c2c1)C(C)=NCC3` were 1.03 ± 0.059, 0.971 ± 0.069, 0.999 ± 0.03, 1.25 ± 0.021 and 1.15 ± 0.071.
Taken in the same sequence, the figures for `Cc1nccc2c1[nH]c1cc(O)ccc12` were 0.984 ± 0.0099, 0.978 ± 0.06, 1.01 ± 0.018, 1.01 ± 0.03 and 0.978 ± 0.046.
For the compound `CC[C@H]1[C@@H]2C[C@H]3[C@@H]4N(C)c5ccccc5[C@]45C[C@@H]([C@@H]2[C@H]5O)N3[C@@H]1O`, the results for the cell viability in experiment [1], in experiment [2] and in experiment [3] were 0.898 ± 0.03, 0.899 ± 0.1 and 0.95 ± 0.023, respectively. Besides, the figures for the “TCF/Wnt firefly luciferase reporter signal” value in experiment [4] and in experiment [5] were 0.942 ± 0.0085 and 1.05 ± 0.05, respectively.
Consider `O=[N+]([O-])c1cc([As](=O)(O)O)ccc1O`, for which the cell viability stood at 1.07 ± 0.14 in experiment [1], 1.07 ± 0.14 in experiment [2] and 1.075 ± 0.0071 in experiment [3]. In addition, the “TCF/Wnt firefly luciferase reporter signal” value came to 1.01 ± 0.19 in experiment [4] and 0.959 ± 0.1 in experiment [5].
For `C[N+]1(C)[C@@H]2C[C@@H](OC(=O)[C@H](CO)c3ccccc3)C[C@H]1[C@@H]1O[C@@H]12`, the cell viability in experiment [1] turned out to be 1.09 ± 0.021; in experiment [2], 0.971 ± 0.069; in experiment [3], 1.035 ± 0.0071. Moreover, the “TCF/Wnt firefly luciferase reporter signal” value in experiment [4] amounted to 0.9885 ± 0.005; in experiment [5], 1.085 ± 0.0071.
Taken in the same sequence, the figures for `Oc1ccc(Cl)cc1` were 1.06 ± 0.064, 0.892 ± 0.025, 0.961 ± 0.04, 1.03 ± 0.042 and 1.115 ± 0.0071.
Taken in the same sequence, the figures for `CC(=O)CC1CCCCN1` (stereo not given) were 0.961 ± 0.055, 1.03 ± 0.043, 0.993 ± 0.0099, 0.92 ± 0.09 and 0.977 ± 0.018.
Regarding `C#C[C@]1(O)CC[C@H]2[C@@H]3CCC4=CC(=O)CC[C@]4(C)[C@H]3CC[C@@]21C`, the cell viability was determined as 1.02 ± 0.042 in experiment [1], 1.06 ± 0.021 in experiment [2] and 0.962 ± 0.048 in experiment [3]. The “TCF/Wnt firefly luciferase reporter signal” value in experiment [4] was 1.05 ± 0.064; in experiment [5], 1.05 ± 0.076.
Taken in the same sequence, the figures for `CC(=O)O[C@H]1[C@H]2[C@@H](OC(=O)Cc3ccccc3)[C@@H](C)C[C@]2(OC(C)=O)C(=O)/C(C)=C/[C@@H]2[C@H](CC[C@@]13CO3)C2(C)C` were 1.06 ± 0.097, 1.01 ± 0.086, 1.06 ± 0.021, 1.09 ± 0.014 and 1.075 ± 0.0071.
Regarding `COc1cc([C@@H]2c3cc4c(cc3[C@@H](O)[C@H]3COC(=O)[C@H]23)OCO4)cc(OC)c1O`, the cell viability in experiment [1] worked out at 0.952 ± 0.082; in experiment [2], 0.613 ± 0.12; in experiment [3], 1.06 ± 0.021. Further, the “TCF/Wnt firefly luciferase reporter signal” value was determined as 0.785 ± 0.17 in experiment [4] and 0.742 ± 0.084 in experiment [5].
Taken in the same sequence, the figures for `CN1[C@H]2C[C@H](OC(=O)[C@H](CO)c3ccccc3)C[C@@H]1[C@@H](O)C2` were 0.934 ± 0.033, 1 ± 0.039, 0.957 ± 0.03, 0.924 ± 0.025 and 0.94 ± 0.073.
Taken in the same sequence, the figures for `O=C1C[C@@H]2OCC=C3CN4CC[C@]56c7ccccc7N1[C@H]5[C@H]2[C@H]3C[C@H]46` were 1.06 ± 0.14, 0.963 ± 0.015, 1.05 ± 0.071, 0.927 ± 0.044 and 0.997 ± 0.089.
Taken in the same sequence, the figures for `COc1ccc2c(c1)[nH]c1c(C)nccc12` were 0.98 ± 0.028, 0.904 ± 0.04, 0.964 ± 0.036, 0.623 ± 0.067 and 0.625 ± 0.097.
For `C[C@]12CCC(=O)C=C1CCc1ccc(O)cc12`, the cell viability in experiment [1] came to 1.03 ± 0.042; in experiment [2], 1.05 ± 0.05; in experiment [3] it was 1.05 ± 0.014. In addition, the “TCF/Wnt firefly luciferase reporter signal” value amounted to 1.07 ± 0.14 in experiment [4] and 1.03 ± 0.028 in experiment [5].
Taken in the same sequence, the figures for `[O-][n+]1ccccc1[S-].[O-][n+]1ccccc1[S-].[Zn+2]` were 0.515 ± 0.32, 0.19 ± 0.11, 0.628 ± 0.13, 0.216 ± 0.13 and 0.165 ± 0.15.
Consider `CCCC(=O)O[C@@H]1[C@@H](C)[C@@]2(O)[C@@H](C=C(CO)C[C@]3(O)C(=O)C(C)=C[C@@H]23)[C@@H]2C(C)(C)[C@]12OC(=O)CCC`, for which the figures for the cell viability in experiment [1], in experiment [2] and in experiment [3] were 0.9955 ± 0.0021, 0.991 ± 0.069 and 1.02 ± 0.033, respectively. Moreover, the “TCF/Wnt firefly luciferase reporter signal” value in experiment [4] is 1.03 ± 0.1; in experiment [5] it was 0.984 ± 0.0085.
